molecular target: GABRP; assay: pooled miR-30 sensor sort-seq; sequence = guide strand; details: shRNA

Sequence	sensor-assay potency score (higher = more potent)
TAGTAATACTGACTTCTTCTAC	-0.185
TTACATGCAACAGTTGTCGTGA	0.789
AAATACAGAACATTCCTCCGAA	0.853
TACATCATTATCTTGTCCTGTT	0.716
ACAAACTTGAACTTGTCGCTGG	0.62
TTGCCTTCAAACACCAGCCGCT	0.206
TTCTCGGAAGACAAACTTGAAC	-1.47
TCAAACTGTAAGACCAATCTAG	0.125
TTGGACTCCACAATGTAAGTAT	0.553
TTACATCATTATCTTGTCCTGT	0.386
TTACTCTCTGAAATGCTAGAGA	-0.589
TAGTGATCAACATTACTGGGGT	0.2
TAGTGTAATTTCCTGTCTCCTG	-0.339
TTTGAATTGTGAAATAATCAAC	-1.06
TATGGTGGCTGTGTAGTCCATG	-0.102
TTGATGATATTAGTAATACTGA	-0.994
AAACTTGAACTTGTCGCTGGTT	0.218
TTCATTGTCAAGTCACTGTAGT	0.147

molecular target: GALE; assay: as above; details: shRNA

Sequence	sensor-assay potency score (higher = more potent)
TACTTTTTGAAGAGACGCTGTA	-0.402
TTCCTCGATGAAGAACTTGGAC	-0.651
TTCCAAGTCTTGTCTGCCTGGC	-0.133
TTCTGCTTCTGCCAGCGCCAGA	-1.44
TAACTCTGTAATAATCCAGAGG	-0.909
TAAGGCTGCAATGTGGCCCTTG	0.223
TACTTTGGAAAGCTCTTTCAGA	-0.275
TCAAACTCCACAGAGCGGCCTG	-0.0381
TTTATTTTTAAATACTTTGGAA	-0.203
TGGATGACCGCCATAAAGCTGT	-0.62
TCTGTAATAATCCAGAGGCTTC	-1.35
TTGTACGGGATCTTCTTCCCAG	0.364
TGAAGAACTTGGACTTGCCGTA	-0.185
TACACAGTGGCTGAGCTGCTGA	-1.04
ATGAAGAACTTGGACTTGCCGT	-1.09
TTCCCGTACACAGTGGCTGAGC	-0.834
TCTGTGTCATAGTCATTGCCAA	-0.861
TCACACATCCTGTCCAGCCCTA	-0.0923
ATCCTCACACATCCTGTCCAGC	-0.56
TCGATGAAGAACTTGGACTTGC	-0.0111
TTTTGAAGAGACGCTGTAGGGC	0.205
AACACCAGGTTCTTCACCCCGT	-0.43

Reference: the OligoGym collection
